According to PubChem BioAssay AID624300 (Southern Research Specialized Biocontainment Screening …, 2012):
In all, about 2,400 compounds went through this assay and about 360 (15%) were called active.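 Rule for the calls: active = viability falls under 70% at one or more tested concentrations, taken as toxicity; inactive = viability stays over 70% at every dose.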 Only a sample is shown. Results with a measured potency or affinity are listed apart.

Experiment: viability loss in HeLa cells – cytotoxicity control for MgcRacGAP inhibitor project, dose response (AID 624300);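 note: 100% = median of untreated control wells on the same plate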
Conditions: CellTiter-Glo luminescence, 24 h; series mostly up to 100 µM; viability: at the top concentration

SMILES	viability
NCC[C@H](O)C(=O)N[C@@H]1C[C@H](N)[C@@H](O[C@H]2O[C@H](CN)[C@@H](O)[C@H](O)[C@H]2O)[C@H](O)[C@H]1O[C@H]1O[C@H](CO)[C@@H](O)[C@H](N)[C@H]1O	104% (inactive)
CSCc1ccc(C(=O)N2CCCC(Nc3ccc4c(c3)OCCO4)C2)o1 (centres undefined)	100% (inactive)
Cc1ccccc1N1C(S)=C(C#N)C(=O)NC12CCCCC2	103% (inactive)
C/C(=N\Nc1cccc2cccnc12)c1ccc[nH]1	96.6% (inactive)
COc1ccc(CN2CCN(Cc3ccco3)CC2)cc1OC	93.6% (inactive)
O=C1C(=Cc2ccco2)CCC1=Cc1ccco1	99.7% (inactive)
CCN(CC)c1ccc(NC(=O)CCN2C(=O)c3ccccc3S2(=O)=O)c(C)c1	105% (inactive)
Nc1cc(C(F)(F)F)ccc1N1CCOCC1	96.6% (inactive)
CCc1ccccc1NC(=S)NCC1CCN(c2ccc(OC)cc2)C1 (centres undefined)	95% (inactive)
Nc1ccc2c(c1)[nH]c(=O)c1cc(N)ccc12	93.6% (inactive)
Nc1ccc2nc(Cc3ccccc3)[nH]c2c1	115% (inactive)
O=C(c1ccc(Cl)c(S(=O)(=O)N2CCCCCC2)c1)N1CCN(c2ccc(O)cc2)CC1	87% (inactive)
CCN(CC)S(=O)(=O)c1ccc(N/N=C/c2ccc(O)cc2)nc1	95.9% (inactive)
CSc1nc(C)c2c(n1)N(c1ccc(O)cc1)CC2	103% (inactive)
CCN1CCN(c2ccc(N=Cc3ccccc3O)cc2)CC1	101% (inactive)
CC(=O)c1c(C)c(C)c2n1CCn1c(C)ccc1-2	96.3% (inactive)
CCN=C1S/C(=C\c2ccc(O)c(OCC)c2)C(=O)N1CC	101% (inactive)
CN1C(=O)/C(=C/c2ccc(C(=O)Nc3ccc(O)cc3C(=O)O)cc2)SC1=S	103% (inactive)
Cc1ccc(NCCCCO)cc1C	95.5% (inactive)
O=c1cc(-c2ccc(O)c(O)c2)oc2cc(O)c([C@@H]3O[C@H](CO)[C@@H](O)[C@H](O)[C@H]3O)c(O)c12	84.2% (inactive)
C/C(=N\NC(=O)c1cccc(N/N=C(\C)c2cc(O)ccc2O)c1)c1cc(O)ccc1O	86% (inactive)
Cn1c(=O)[nH]c(NCCc2ccc(O)cc2)c([N+](=O)[O-])c1=O	106% (inactive)
CC(=O)C1=C(O)C(=O)N(c2ccc(O)cc2)C1c1ccccc1[N+](=O)[O-] (centres undefined)	93% (inactive)
COc1cc(/C=N/NC(=O)c2cc[n+]([O-])cc2)ccc1O	102% (inactive)

SMILES	viability
O=C1C=CC(=O)N1c1ccccc1N1C(=O)C=CC1=O	114% (inactive)
CCS(=O)(=O)c1ccc2oc(=O)c(/C=C(\O)c3ccc(Cl)cc3)nc2c1	99.4% (inactive)
CN(C)CCCC1Sc2ccccc2Sc2ccccc21 (centres undefined)	113% (inactive)
Nc1cc([N+](=O)[O-])ccc1Nc1ccc(O)cc1	91.9% (inactive)
Cc1ccc(-n2c(=S)[nH]c3sc4c(c3c2=O)CCC4)cc1	80.5% (inactive)
COc1cc(/C(C)=N\NC(=O)CSc2nc3ccccc3n2C)ccc1O	102% (inactive)
CCN1CCN(CC(=O)Nc2nc3ccc(OC)cc3s2)CC1	88.7% (inactive)
CCC(=O)N1CCc2cc(S(=O)(=O)CCC(=O)NCc3ccc(C)cc3)ccc21	97.8% (inactive)
O=C(CCc1c[nH]c2ccccc12)NCCc1ccc(O)cc1	101% (inactive)
CCOc1ccc(CN2CCN(Cc3c[nH]c4ccccc34)CC2)cc1	93.4% (inactive)
Nc1nc2cc(S(=O)(=O)NC3=NCCCCC3)ccc2s1	99.8% (inactive)
Nc1nc(N)c2[nH]c(=S)[nH]c2n1	90.9% (inactive)
CN(CC(=O)NCc1ccncc1)S(=O)(=O)c1ccc(Cl)cc1	96.8% (inactive)
COC(=O)c1[nH]c2ccc(C)cc2c1NC(=O)Oc1ccccc1	92.6% (inactive)
O=[N+]([O-])c1ccccc1OCCNCc1ccccc1	96.5% (inactive)
Nc1ccc(OCCc2ccccc2)cc1	108% (inactive)
CC(C)[C@H](N[C@@H](C)c1ccccc1)c1c(O)ccc2ccccc12	97.3% (inactive)
COc1cccc(OC)c1OCCNC(C)(C)C	100% (inactive)
CCn1c(-c2ccccc2)csc1=Nc1ccc(O)cc1	98.7% (inactive)
O=c1[nH][nH]cc1C=Nc1cc(Cl)ccc1O	95.4% (inactive)
CN(C)/C=C1\NC(=S)N(c2ccccc2)C1=O	99.2% (inactive)
CCc1ccc(NC(=O)CNCc2ccc(OC)c(OC)c2)cc1	105% (inactive)
CCOc1ccccc1/C=c1\sc2ncnn2c1=O	91.7% (inactive)
Cn1c(=O)[nH]c(N)c(Br)c1=O	105% (inactive)

SMILES	viability
O=C(COc1ccccc1)NCC(=O)N/N=C/c1ccc(O)cc1O	103% (inactive)
O=Nc1ccc(NOC(=O)c2ccccc2)cc1	99.9% (inactive)
Nc1ccc2c(c1)Nc1ccccc1CC2	97.6% (inactive)
CCN1CCN(CCOc2ccccc2OCc2ccccc2)CC1	97.9% (inactive)
COc1cc(/C=N/Nc2ccc(C(=O)O)cc2)ccc1O	92.5% (inactive)
COc1cc(/C=N/NC(=O)C(C)n2nnc3ccccc32)ccc1O (centres undefined)	107% (inactive)
COc1cc(/C=N/Nc2nc(C)cc(C)n2)ccc1O	104% (inactive)
COc1cc(/C=N/Nc2nc(N3CCCC3)nc(N3CCCC3)n2)ccc1O	89.4% (inactive)
Oc1ccc(/C=N/Nc2ncc(Cl)cc2Cl)cc1	107% (inactive)
Oc1ccc(/C=N/Nc2ncnc3nc[nH]c23)cc1	99.2% (inactive)
O=C(O)C1CCCCC1C(=O)Nc1ccc(S(=O)(=O)N2CCOCC2)cc1 (centres undefined)	107% (inactive)
Cc1ccn2c(=S)[nH]nc2c1	106% (inactive)
Oc1cc(Br)ccc1C=Nc1ccc(N2CCCCC2)cc1	95.8% (inactive)
COc1ccccc1CNCC(=O)Nc1ccc(N(C)C)cc1	100% (inactive)
O=C(N/N=C/c1ccc(O)cc1)Nc1cccc2nsnc12	84.8% (inactive)
Cc1csc(=O)n1CC(=O)OC(C)C(=O)Nc1ccc(N(C)C)cc1 (centres undefined)	106% (inactive)
CCN(Cc1ccccc1)c1ccc(/C=N/N2CCOCC2)cc1	101% (inactive)
C=CCn1c(SCC(=O)Nc2ccc(O)cc2)nc2sc(CC)cc2c1=O	92.4% (inactive)
Brc1ccccc1OCCCCCN1CCOCC1	95% (inactive)
C=CCNC(=O)CN1CCN(C(c2ccccc2)c2ccccc2)CC1	96.1% (inactive)
COc1ccc(NC2CCCN(C(=O)c3ccc(C(C)=O)s3)C2)cc1 (centres undefined)	108% (inactive)
CN=c1scc(C)n1/N=C/c1ccc(O)cc1	104% (inactive)
Cc1cc(Br)cc(C=Nc2ccc(N3CCOCC3)cc2)c1O	108% (inactive)
O=C(c1cccc(Cl)c1)N1CCN(C2CCCCC2)CC1	98.8% (inactive)

SMILES	viability
Cc1c(Cl)cccc1NC(=S)Nc1ccc2[nH]c(=O)[nH]c2c1	103% (inactive)
Cc1ccc(OCCN2CCN(C)CC2)c([N+](=O)[O-])c1	93.3% (inactive)
O=C(CSc1nnnn1C1CC1)N1CCN(c2ccc(O)cc2)CC1	104% (inactive)
CCC(C)N1CCN(C(=O)c2cccs2)CC1 (centres undefined)	103% (inactive)
O=c1oc2ccccc2cc1-c1csc(Nc2ccc(O)cc2)n1	100% (inactive)
Oc1ccc(Nc2ncnc3c2oc2ccccc23)cc1	93.6% (inactive)
OC1CNc2c(ccc3ccccc23)C1 (centres undefined)	99.1% (inactive)
COc1ccc(OCCOCCN2CCN(C)CC2)cc1	109% (inactive)
CC(CCN1CCN(CCO)CC1)c1ccccc1 (centres undefined)	100% (inactive)
O=[N+]([O-])c1ccc(N2CCN(CCOCCO)CC2)c([N+](=O)[O-])c1	92.2% (inactive)
OCCN1CCN(Cc2ccc3ccccc3c2)CC1	99.5% (inactive)
COc1ccc(O)c(/C=N/NC(=O)c2c(C)nnn2-c2nonc2N)c1	91% (inactive)
c1ccc(CC2CCN(Cc3ccccn3)CC2)cc1	95.7% (inactive)
CCC1(c2ccccc2)NC(=O)N(CC(=O)Nc2ccc(N3CCCC3)cc2C)C1=O (centres undefined)	91.3% (inactive)
CCOC(=O)c1c(C)[nH]c(C(=O)CN2CCN(CC)CC2)c1C	99.3% (inactive)
CCOC(=O)C1=C(C)Nc2ccc(C)cc2S1	94.1% (inactive)
COC(=O)c1cc(NCc2cccs2)ccc1N1CCOCC1	96% (inactive)
COc1cc(CNc2ccc(N3CCN(C(C)=O)CC3)cc2)ccc1OCc1ccccc1	89% (inactive)
COc1cc(CNc2ccc3[nH]c(=O)[nH]c3c2)ccc1OCc1ccccc1	108% (inactive)
O=C(N/N=C/c1ccc(O)c2ccccc12)c1cccnc1	96.2% (inactive)
Cc1nc(N)sc1-c1ccccc1	94.9% (inactive)
COc1cc(Br)c(CNc2cc(C)ccc2C)cc1OC	87.7% (inactive)
COc1ccccc1/C=C1/C(=O)N(c2ccccc2)N=C1C	103% (inactive)
CC1=NN(c2ccc(C(=O)O)cc2)C(=O)/C1=C\c1ccc(OC(=O)c2cccs2)cc1	94.7% (inactive)

SMILES	viability
Cc1c(N2C(=O)/C(=C\c3ccc(N(C)C)cc3)N(C)C2=S)c(=O)n(-c2ccccc2)n1C	83.4% (inactive)
CC1=NN(c2cccc(C(=O)O)c2)C(=O)/C1=C\C=C\c1ccco1	94.4% (inactive)
Cc1ccc(N2C(S)=C(C#N)C(=O)NC2c2ccco2)cc1 (centres undefined)	98.9% (inactive)
CCOc1cc(/C=N/NC(=O)C(=O)N2CCCC2)ccc1O	104% (inactive)
Oc1ccc2ccccc2c1Br	94.4% (inactive)
CC[n+]1c(/C=C/N(C)c2ccccc2)oc2ccc(Cl)cc21	95.9% (inactive)
CC(=O)N1CCN(c2ccc(NCc3ccco3)cc2)CC1	106% (inactive)
O=C(O)c1ccc(COc2ccccc2C=C2C(=O)c3ccccc3C2=O)cc1	98.2% (inactive)
CCN(CC)c1ccc(/C=C2\C(=O)c3ccc(C(=O)O)cc3C2=O)cc1	101% (inactive)
Cc1cc(-c2n[nH]c(=S)n2/N=C/c2ccccc2[N+](=O)[O-])n[nH]1	106% (inactive)
Cc1cccn2c(=S)[nH]nc12	93.5% (inactive)
OCC1CCCN(C(=S)Nc2ccc(Nc3ccccc3)cc2)C1 (centres undefined)	95.6% (inactive)
Nc1ccc(Nc2ccncc2)cc1	99.7% (inactive)
Cc1c(O)ccc(NC(=O)/C=C/c2ccccc2)c1C	97.4% (inactive)
Cc1ccc(/C=C/C(=O)Nc2ccc([N+](=O)[O-])c(NC(=O)/C=C/c3ccc(C)o3)c2)o1	102% (inactive)
C/C(=N/NC(=O)CSc1nc2ccccc2n1C)c1ccc(O)cc1	100% (inactive)
CCOC(=O)C(Cc1ccccc1)C(=O)Nc1ccc(N(CC)CC)cc1 (centres undefined)	98.7% (inactive)
CCOc1c(C=C(C#N)C#N)c2ccccc2n1CC	98.9% (inactive)
CCOC(=O)/C(C#N)=C\c1ccc(O)c(OC)c1	87.2% (inactive)
COc1ccc(NC2CCCN(C(=O)CCCn3cncn3)C2)cc1OC (centres undefined)	104% (inactive)
O=C(CNC(=O)C1COc2ccccc2O1)N/N=C/c1ccc(O)cc1O (centres undefined)	107% (inactive)
Nc1ccc(Nc2nc(-c3ccncc3)cs2)cc1	92.6% (inactive)
CCCCN(C)CCNC(=O)CSCc1ccc(C)cc1	92.8% (inactive)
